Active and inactive are the calls of the source. The calls were made as follows: active = hit-call score of the fitted dose curve at least 0.9, where 1 is the maximum; inactive = score below 0.9.
How the values were obtained:
[1] = read-out: Fatty acid synthase (Homo sapiens) (UniProt P49327); experiment: LTEA_HepaRG_FASN: Life Technologies and Expression Analysis (LTEA) Assay for Fatty Acid Synthase (FASN) using HepaRG (AID 2283448); conditions: mRNA level, 48 h; actives raise or lower the signal;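 as to AC50: differentiated human HepaRG liver cells in serum-free induction medium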
Outline: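 FASN expression changes, up or down relative to 0.5% DMSO, were measured by qRT-PCR in human HepaRG cells after 48 h treatment with chemicals at eight concentrations (half-log steps from 100 uM).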

[2] = read-out: Cyclin Dependent Kinase Inhibitor 1A (CDKN1A), CDKN1A (gene 1026); experiment: LTEA_HepaRG_CDKN1A: Life Technologies and Expression Analysis (LTEA) Assay for Cyclin Dependent Kinase Inhibitor 1A (CDKN1A) using HepaRG (AID 2283450); conditions: mRNA level, 48 h; actives raise or lower the signal
Outline: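 Expression quantified by Fluidigm qRT-PCR with ACTB, GAPDH and POLR2A normalization, fitted bidirectionally against 0.5% DMSO. Cells: HepaRG, plated 48 h then treated 48 h in serum-free induction medium, top concentration 100 uM with half-log dilutions.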

[3] = read-out: Cyclin D1 (CCND1), CCND1 (gene 595); experiment: LTEA_HepaRG_CCND1: Life Technologies and Expression Analysis (LTEA) Assay for Cyclin D1 (CCND1) using HepaRG (AID 2283451); conditions: mRNA level, 48 h; actives raise or lower the signal
Outline: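 Expression of CCND1 was quantified by qRT-PCR on Fluidigm arrays using ACTB, GAPDH and POLR2A as reference genes. HepaRG cultures, plated 48 h beforehand, were dosed for 48 h at up to 100 uM (half-log, 8 points) in 0.5% DMSO.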

[4] = read-out: catalase (CAT), CAT (gene 847); experiment: LTEA_HepaRG_CAT: Life Technologies and Expression Analysis (LTEA) Assay for catalase (CAT) using HepaRG (AID 2283452); conditions: mRNA level, 48 h; actives raise or lower the signal;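 as to AC50: TaqMan qRT-PCR signal normalized to ACTB GAPDH and POLR2A housekeeping genes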
Outline: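 Expression of CAT was quantified by TaqMan qRT-PCR with ACTB/GAPDH/POLR2A normalization after 48 h chemical exposure of HepaRG. Eight-point half-log series, top 100 uM, in 0.5% DMSO; gain or loss fitted against vehicle.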

[5] = read-out: flavin-containing dimethylaniline monooxygenases 3 (FMO3), FMO3 (gene 2328); experiment: LTEA_HepaRG_FMO3: Life Technologies and Expression Analysis (LTEA) Assay for flavin-containing dimethylaniline monooxygenases 3 (FMO3) using HepaRG (AID 2283453); conditions: mRNA level, 48 h; actives raise or lower the signal;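 as to AC50: differentiated human HepaRG liver cells in serum-free induction medium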
Outline: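 Differentiated HepaRG cells in serum-free induction medium, exposed 48 h in duplicate to 8 half-log concentrations up to 100 uM in 0.5% DMSO. FMO3 mRNA by qRT-PCR, normalized to ACTB, GAPDH, POLR2A; bidirectional fit vs DMSO.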

[6] = read-out: Cytochrome P450 (CYP1A1), CYP1A1 (gene 1543); experiment: LTEA_HepaRG_CYP1A1: Life Technologies and Expression Analysis (LTEA) Assay for Cytochrome P450 (CYP1A1) using HepaRG (AID 2283454); conditions: mRNA level, 48 h; actives raise or lower the signal
Outline: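 CYP1A1 transcript levels measured by Fluidigm qRT-PCR against three housekeeping genes, 48 h after chemical dosing of human HepaRG cells (highest concentration 100 uM, half-log steps, 0.5% DMSO vehicle). Gain or loss of signal fitted relative to DMSO.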

[7] = read-out: CFLAR gene, CFLAR (gene 8837); experiment: LTEA_HepaRG_CFLAR: Life Technologies and Expression Analysis (LTEA) Assay for CFLAR gene using HepaRG (AID 2283455); conditions: mRNA level, 48 h; actives raise or lower the signal
Outline: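 HepaRG, 48 h exposure, 8-pt conc-response (100 uM top, half-log), 0.5% DMSO vehicle, duplicates. CFLAR expression by qRT-PCR; ACTB/GAPDH/POLR2A normalization; gain or loss fit vs DMSO baseline.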

[8] = read-out: Forkhead box O1 (FOXO1), FOXO1 (gene 2308); experiment: LTEA_HepaRG_FOXO1: Life Technologies and Expression Analysis (LTEA) Assay for Forkhead box O1 (FOXO1) using HepaRG (AID 2283456); conditions: mRNA level, 48 h; actives raise or lower the signal
Outline: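 Readout is FOXO1 transcript level by multiplexed qRT-PCR against three housekeeping genes, curve-fitted in both directions relative to 0.5% DMSO vehicle. Human HepaRG cultures received chemicals for 48 h, up to 100 uM in half-log steps.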

[9] = read-out: growth arrest and DNA damage 45 (GADD45A), GADD45A (gene 1647); experiment: LTEA_HepaRG_GADD45A: Life Technologies and Expression Analysis (LTEA) Assay for growth arrest and DNA damage 45 (GADD45A) using HepaRG (AID 2283458); conditions: mRNA level, 48 h; actives raise or lower the signal
Outline: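 Cells plated and cultured 48 h, switched to serum-free induction medium, then dosed for 48 h (100 uM top, half-log dilutions, 0.5% DMSO). RNA was isolated and transcript measured by Fluidigm qRT-PCR.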

[10] = read-out: Forkhead box O3 (FOXO3), FOXO3 (gene 2309); experiment: LTEA_HepaRG_FOXO3: Life Technologies and Expression Analysis (LTEA) Assay for Forkhead box O3 (FOXO3) using HepaRG (AID 2283459); conditions: mRNA level, 48 h; actives raise or lower the signal
Outline: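 HepaRG, 48 h post-dose; 8 conc., half-log from 100 uM, 0.5% DMSO, duplicates; serum-free induction medium. Readout: FOXO3 mRNA, TaqMan qRT-PCR, housekeeping-normalized. Bidirectional curve fit vs DMSO baseline.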

[11] = read-out: ABC Transporter (ABCB1), ABCB1 (gene 5243); experiment: LTEA_HepaRG_ABCB1: Life Technologies and Expression Analysis (LTEA) Assay for ABC Transporter (ABCB1) using HepaRG (AID 2283460); conditions: mRNA level, 48 h; actives raise or lower the signal
Outline: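 Expression of ABCB1 was quantified by qRT-PCR against three housekeeping genes after human HepaRG cultures received test chemicals for 48 hours. Concentrations spanned eight half-log steps topping at 100 uM in 0.5% DMSO; gain or loss of signal was fitted relative to vehicle.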

[12] = read-out: ABC Transporter (ABCC3), ABCC3 (gene 8714); experiment: LTEA_HepaRG_ABCC3: Life Technologies and Expression Analysis (LTEA) Assay for ABC Transporter (ABCC3) using HepaRG (AID 2283462); conditions: mRNA level, 48 h; actives raise or lower the signal
Outline: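 Transcript level by TaqMan qRT-PCR, normalised to three housekeeping genes, fitted in both directions relative to vehicle. Chemicals tested in duplicate at eight half-log concentrations up to 100 uM for 48 h on HepaRG cells (0.5% DMSO).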

[13] = read-out: ABC Transporter (ABCC2), ABCC2 (gene 1244); experiment: LTEA_HepaRG_ABCC2: Life Technologies and Expression Analysis (LTEA) Assay for ABC Transporter (ABCC2) using HepaRG (AID 2283464); conditions: mRNA level, 48 h; actives raise or lower the signal
Outline: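 Endpoint is ABCC2 transcript level from qRT-PCR, normalized to three housekeeping genes and fitted bidirectionally relative to DMSO. Human HepaRG cells received test chemical for 48 h at up to 100 uM (8 points, half-log steps, 0.5% DMSO), duplicate wells.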

[14] = read-out: Cyclin D2 (CCND2), CCND2 (gene 894); experiment: LTEA_HepaRG_CCND2: Life Technologies and Expression Analysis (LTEA) Assay for Cyclin D2 (CCND2) using HepaRG (AID 2283449); conditions: mRNA level, 48 h; actives raise or lower the signal
Outline: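 Read-out is CCND2 mRNA level measured by qRT-PCR in human HepaRG liver cells and normalised to three housekeeping genes. Chemicals were applied for 48 h at up to 100 uM, with gain or loss fitted relative to 0.5% DMSO.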

[15] = CEETOX_H295R_CORTISOL: CeeTox H295R High-throughput Steroidogenesis Assay for Cortisol (AID 2283438); conditions: actives raise or lower the signal
Outline: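 Forskolin 10 uM 48 h prestim → test cmpd in DMSO (0.1% final) 48 h → medium MTBE-extracted → LC-MS/MS cortisol vs 7-pt std curve. Gain/loss of signal fitted vs DMSO. MTT viability in same wells.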

[16] = CEETOX_H295R_DOC: CeeTox H295R High-throughput Steroidogenesis Assay for DOC (AID 2283439); conditions: actives raise or lower the signal
Outline: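 Readout: 11-deoxycorticosterone in culture medium by reverse-phase C18 HPLC with ESI+ tandem MS after MTBE extraction. Cells: H295R, forskolin-primed (10 uM, 48 h), chemical-treated 48 h; DMSO 0.1% final. Activity fitted bidirectionally versus DMSO.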

[17] = CEETOX_H295R_ESTRADIOL: CeeTox H295R High-throughput Steroidogenesis Assay for Estradiol (AID 2283440); conditions: actives raise or lower the signal;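 also: estradiol secreted into medium quantified by LC-MS/MS after dansyl derivatisation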
Outline: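 Estradiol in spent medium measured by LC-MS/MS after dansyl chloride derivatisation. Forskolin-primed (10 uM, 48 h) human adrenal H295R cells received test chemical 48 h at 0.1% DMSO; concentrations lowered until MTT viability >/=70%.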

[18] = CEETOX_H295R_ESTRONE: CeeTox H295R High-throughput Steroidogenesis Assay for Estrone (AID 2283441); conditions: actives raise or lower the signal;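 also: estrone secreted into medium measured by LC-MS/MS after dansyl derivatization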
Outline: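 H295R cells prestimulated 48 h with 10 uM forskolin, then exposed 48 h to chemicals in 0.1% DMSO final; estrone in medium extracted with MTBE, dansyl-derivatized, quantified by HPLC-MS/MS; bidirectional fitting versus DMSO, viability by MTT.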

[19] = CEETOX_H295R_PROG: CeeTox H295R High-throughput Steroidogenesis Assay for Progesterone (PROG) (AID 2283442); conditions: actives raise or lower the signal;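 as to AC50: human H295R adrenal cells primed with 10 µM forskolin before dosing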
Outline: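 Progesterone secreted by human H295R cells was measured by LC-MS/MS following 48 h chemical exposure at 0.1% DMSO, preceded by 48 h forskolin (10 uM) stimulation. Same-well MTT viability; cytotoxic concentrations diluted 10- or 100-fold and retested.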

[20] = CEETOX_H295R_TESTO: CeeTox H295R High-throughput Steroidogenesis Assay for Testosterone (TESTO) (AID 2283457); conditions: actives raise or lower the signal
Outline: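 Testosterone secreted into the medium over 48 h by H295R cells (maximum passage 10) was quantified by LC-MS/MS after MTBE extraction. Fitted in both directions against DMSO, with concentrations diluted until MTT viability was ≥70%.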

Measured: AC50

Sequence of Fatty acid synthase (Homo sapiens) (P49327 whole entry, looked up): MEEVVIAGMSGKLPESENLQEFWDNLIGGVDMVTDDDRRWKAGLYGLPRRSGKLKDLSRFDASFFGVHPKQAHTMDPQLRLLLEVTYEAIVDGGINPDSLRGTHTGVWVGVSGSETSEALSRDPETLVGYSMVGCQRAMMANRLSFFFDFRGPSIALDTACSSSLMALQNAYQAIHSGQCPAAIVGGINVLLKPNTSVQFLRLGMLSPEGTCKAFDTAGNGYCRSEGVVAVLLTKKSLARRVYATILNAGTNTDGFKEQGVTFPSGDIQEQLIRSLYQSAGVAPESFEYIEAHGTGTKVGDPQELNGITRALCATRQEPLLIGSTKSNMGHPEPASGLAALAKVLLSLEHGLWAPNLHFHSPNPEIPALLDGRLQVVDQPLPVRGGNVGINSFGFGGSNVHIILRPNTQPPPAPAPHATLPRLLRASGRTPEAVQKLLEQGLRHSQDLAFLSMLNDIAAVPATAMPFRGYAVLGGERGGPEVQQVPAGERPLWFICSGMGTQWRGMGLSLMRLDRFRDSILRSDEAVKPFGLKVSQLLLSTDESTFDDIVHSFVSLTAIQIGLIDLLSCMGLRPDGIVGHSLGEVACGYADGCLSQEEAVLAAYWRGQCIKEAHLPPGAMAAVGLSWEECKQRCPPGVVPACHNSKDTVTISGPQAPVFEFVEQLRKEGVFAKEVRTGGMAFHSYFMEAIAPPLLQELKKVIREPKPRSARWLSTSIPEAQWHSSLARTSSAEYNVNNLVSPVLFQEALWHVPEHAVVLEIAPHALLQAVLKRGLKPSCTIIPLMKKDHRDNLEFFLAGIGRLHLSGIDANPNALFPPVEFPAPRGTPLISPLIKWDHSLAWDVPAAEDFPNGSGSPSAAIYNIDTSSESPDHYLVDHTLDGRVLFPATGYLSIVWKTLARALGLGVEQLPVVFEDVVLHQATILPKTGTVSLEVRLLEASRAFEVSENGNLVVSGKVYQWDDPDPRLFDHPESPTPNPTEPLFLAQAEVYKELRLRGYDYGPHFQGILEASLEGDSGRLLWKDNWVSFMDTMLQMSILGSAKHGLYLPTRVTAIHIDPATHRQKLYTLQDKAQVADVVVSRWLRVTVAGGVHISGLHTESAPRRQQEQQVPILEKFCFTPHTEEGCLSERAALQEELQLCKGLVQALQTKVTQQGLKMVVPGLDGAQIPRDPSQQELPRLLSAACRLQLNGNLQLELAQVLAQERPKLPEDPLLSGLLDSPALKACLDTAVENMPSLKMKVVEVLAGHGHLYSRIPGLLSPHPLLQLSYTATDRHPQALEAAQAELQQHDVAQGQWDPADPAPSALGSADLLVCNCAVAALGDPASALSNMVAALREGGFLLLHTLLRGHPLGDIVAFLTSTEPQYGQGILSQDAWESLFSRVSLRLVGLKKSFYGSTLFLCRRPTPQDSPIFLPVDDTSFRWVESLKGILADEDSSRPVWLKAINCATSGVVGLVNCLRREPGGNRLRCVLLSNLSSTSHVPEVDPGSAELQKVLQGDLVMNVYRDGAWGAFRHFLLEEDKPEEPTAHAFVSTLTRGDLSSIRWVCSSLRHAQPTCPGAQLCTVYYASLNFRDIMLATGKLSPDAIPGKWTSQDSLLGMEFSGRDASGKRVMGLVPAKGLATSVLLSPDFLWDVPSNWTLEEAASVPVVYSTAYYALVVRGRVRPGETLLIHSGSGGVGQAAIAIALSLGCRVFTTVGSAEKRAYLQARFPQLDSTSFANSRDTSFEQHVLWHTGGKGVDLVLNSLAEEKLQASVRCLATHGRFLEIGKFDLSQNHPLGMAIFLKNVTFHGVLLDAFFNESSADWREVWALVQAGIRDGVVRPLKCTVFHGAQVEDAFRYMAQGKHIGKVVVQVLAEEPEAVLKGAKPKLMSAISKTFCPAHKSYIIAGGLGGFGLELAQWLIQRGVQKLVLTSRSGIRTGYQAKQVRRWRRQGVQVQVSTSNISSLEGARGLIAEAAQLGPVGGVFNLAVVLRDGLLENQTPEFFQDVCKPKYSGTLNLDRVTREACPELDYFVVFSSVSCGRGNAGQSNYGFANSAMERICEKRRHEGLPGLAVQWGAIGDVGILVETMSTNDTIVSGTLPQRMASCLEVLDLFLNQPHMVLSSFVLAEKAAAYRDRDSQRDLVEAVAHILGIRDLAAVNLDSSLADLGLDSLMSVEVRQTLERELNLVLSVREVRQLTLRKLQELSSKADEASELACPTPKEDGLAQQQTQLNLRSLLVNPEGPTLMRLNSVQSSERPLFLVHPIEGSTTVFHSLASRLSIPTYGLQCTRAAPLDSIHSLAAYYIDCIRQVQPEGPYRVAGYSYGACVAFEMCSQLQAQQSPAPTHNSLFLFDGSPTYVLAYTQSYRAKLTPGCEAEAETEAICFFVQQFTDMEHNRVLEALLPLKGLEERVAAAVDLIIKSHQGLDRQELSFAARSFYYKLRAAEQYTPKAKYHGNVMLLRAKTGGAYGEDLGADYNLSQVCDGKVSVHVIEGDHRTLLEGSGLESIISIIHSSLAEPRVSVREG

O=C1NS(=O)(=O)c2ccccc21
active: [6] 73.2 µM
not listed: [14] | [15] | [16] | [17] | [18] | [19] | [20]
inactive: all other assays above

CCCCc1oc2ccccc2c1C(=O)c1cc(I)c(OCCN(CC)CC)c(I)c1
inactive: [14] | [3] | [8] | [10] | [11]
active: [1] 9.27 µM | [2] 68.3 µM | [4] 37.8 µM | [5] 48.6 µM | [7] 62.4 µM | [9] 59.1 µM | [12] 22.4 µM | [13] 68.8 µM

CCCCCCCCCCCCCCC
active: [6] 50 µM
not listed: [15] | [16] | [17] | [18] | [19] | [20]
inactive: all other assays above

CS(=O)(=O)c1ccc([C@@H](CC2CCCC2)C(=O)Nc2cnccn2)cc1Cl
inactive: [3] | [7] | [8] | [10] | [12] | [13]
active: [1] 50 µM | [2] 50 µM | [4] 83.3 µM | [5] 78.6 µM | [9] 9.92 µM

Cc1cccc2c1ccc1ccccc12
inactive: [15] | [16] | [17] | [18] | [19] | [20]

CC(C)(C)c1ccc(O)c(O)c1
inactive: [16]
active: [15] 50 µM | [19] 32.3 µM

CCCCCCCCCCCCOS(=O)(=O)O
inactive: [14] | [2] | [3] | [7] | [8] | [9] | [10] | [12]
active: [1] 80.7 µM | [5] 85.6 µM | [6] 61.6 µM | [11] 77.2 µM | [13] 86.2 µM
